Measurements from the supplement of paper PMC8728848.
Shown is part of a subset that was picked to be rich in the strongest signals.

Key:
Assay in all cases: glycan array binding signal (z-score within array); higher = stronger binding
Details in all cases: glycan notation: IUPAC condensed, linker removed
[1] = biological target: Gal3S(b1-3)[Fuc(a1-4)]GlcNAc
In short: (§1)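 Columns mapping to the same glycan were averaged after glycan names were converted to IUPAC-condensed notation. The data come from 3228 arrays in the Consortium for Functional Glycomics database, limited to those with an available protein sequence. Binding is reported as a within-array Z-score averaged across arrays of one protein sequence and across linkers.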

[2] = biological target: GalNAc(a1-3)Fuc(a1-2)Gal(b1-4)GlcNAc(b1-3)[GalNAc(a1-3)Fuc(a1-2)Gal(b1-4)GlcNAc(b1-6)]GalNAc
In short: as §1

[3] = biological target: GalNAc(a1-3)GalNAc
In short: as §1

[4] = biological target: GalNAc(b1-3)Gal(a1-4)Gal(b1-4)GlcNAc
In short: as §1

[5] = biological target: GalNAc(b1-3)GalNAc
In short: as §1

[6] = biological target: GalNAc(b1-4)Gal(b1-4)Glc
In short: as §1

[7] = biological target: GalNAc(b1-4)GlcNAc(b1-3)GalNAc(b1-4)GlcNAc
In short: as §1

[8] = biological target: GalNAc3S(b1-4)GlcNAc3S
In short: as §1

[9] = biological target: Glc(a1-6)Glc(a1-6)Glc
In short: as §1

[10] = biological target: GlcNAc(a1-3)Gal(b1-4)GlcNAc
In short: as §1

[11] = biological target: GlcNAc(a1-4)Gal(b1-4)GlcNAc(b1-3)Gal(b1-4)GlcNAc
In short: as §1

[12] = biological target: GlcNAc(b1-2)[GlcNAc(b1-4)]Man(a1-3)[GlcNAc(b1-4)][GlcNAc(b1-2)[GlcNAc(b1-6)]Man(a1-6)]Man(b1-4)GlcNAc(b1-4)[Fuc(a1-6)]GlcNAc
In short: as §1

[13] = biological target: GlcNAc(b1-3)Gal(b1-4)GlcNAc(b1-3)Gal(b1-4)GlcNAc(b1-2)[GlcNAc(b1-3)Gal(b1-4)GlcNAc(b1-3)Gal(b1-4)GlcNAc(b1-6)]Man(a1-6)[GlcNAc(b1-3)Gal(b1-4)GlcNAc(b1-3)Gal(b1-4)GlcNAc(b1-2)Man(a1-3)]Man(b1-4)GlcNAc(b1-4)[Fuc(a1-6)]GlcNAc
In short: as §1

[14] = biological target: GlcNAc(b1-3)Gal(b1-4)GlcNAc(b1-3)GalNAc
In short: as §1

[15] = biological target: GlcNAc(b1-3)[GlcNAc(b1-6)]GalNAc
In short: as §1

[16] = biological target: GlcNAc(b1-4)GlcNAc(b1-4)GlcNAc(b1-4)GlcNAc(b1-4)GlcNAc(b1-4)GlcNAc
In short: as §1

[17] = biological target: Man(a1-3)[Man(a1-6)]Man(b1-4)GlcNAc(b1-4)GlcNAc
In short: as §1

[18] = biological target: Neu5Ac(a2-3)Gal(b1-4)GlcNAc(b1-2)[Neu5Ac(a2-3)Gal(b1-4)GlcNAc(b1-4)]Man(a1-3)[GlcNAc(b1-4)][Neu5Ac(a2-3)Gal(b1-4)GlcNAc(b1-4)Man(a1-6)]Man(b1-4)GlcNAc(b1-4)GlcNAc
In short: as §1

[19] = biological target: Neu5Ac(a2-3)Gal(b1-4)GlcNAc(b1-3)Gal(b1-4)GlcNAc(b1-3)GalNAc
In short: as §1

[20] = biological target: Neu5Ac(a2-3)GalNAc(b1-4)GlcNAc
In short: as §1

[21] = biological target: Neu5Ac(a2-6)Gal
In short: as §1

[22] = biological target: Neu5Ac(a2-6)Gal(b1-4)GlcNAc(b1-2)Man(a1-3)[GlcNAc(b1-2)Man(b1-4)GlcNAc(b1-2)Man(a1-6)]Man(b1-4)GlcNAc(b1-4)GlcNAc
In short: as §1

[23] = biological target: Neu5Ac(a2-6)Gal(b1-4)GlcNAc6S
In short: as §1

[24] = biological target: Neu5Ac(a2-6)GlcNAc(b1-4)GlcNAc
In short: as §1

[25] = biological target: Neu5Gc(a2-3)Gal(b1-3)GlcNAc
In short: as §1

[26] = biological target: Neu5Gc(a2-3)Gal(b1-4)Glc
In short: as §1

[27] = biological target: Neu5Gc(a2-8)Neu5Ac(a2-3)Gal(b1-4)GlcNAc
In short: as §1

[28] = biological target: Neu5Gc(a2-8)Neu5Gc(a2-3)Gal(b1-4)GlcNAc
In short: as §1

B1: Epa1-NP (Candida glabrata), Q6VBJ0 (protein)
chain: MILNPALFLNKCVCIYTTLILLLLTNGGYATSSNDISLASKDPTTFPLGCSPDITTPKKGLSMELYSYDFRKKGSYPCWDAAYLDPNYPRTGYKSHRLLAKVDGVTGNINFYYHATKGCTPQLGHLPASYNYPKPLTMTNFTMLLYGYFRPKVTGFHTFTISADDLLFVNFGAGNAFDCCRRDSSADHFGNYQAYAIWGSKTAKDELTVHLDAGVYYPIRLFYNNREYDGALSFTFKTESNENTVSDFSEYFFSLDDTEEGCPGLISYDSSCASVKTSKIIGIDYHTETPNENLVPITKTIYHLGIPCTGTTTTPLCGSGFYDPLANKCVTINTSSTSSVTKTTSHTTSKEVSFHSSISSQKTLIPKSIPSPYGPIKSQSIPTEMETSSEISSSEYAFSDVISTPSHSPYTKKHSSLNSSSYTSTVIHSLTSYSISQGIFSTSLSEQNITSKSSTDKFSTATSMSNNITQSSIIISQFSTNNENYTTTSMHTSSDKISTETLNNSISTTTSILFSNSSTILKNNTTIISSDKDTHYHPVNPTIVCSTNKTEIICASITQPSISNSNNHWSSSVLKFNSTTVRSTLPSSAGSNETSINVPFSSSTESNTSTSSTSTSNSKMVRSTLPSSAGSNETSISVPFSSSTESNTSTSSTSTSNSKMVRSTLPSSAGSNETSINVPFSSSTESNTSTSSTSTSNSKTVRSTPFSSAGIIMTSLSQRNNKSASSYASSNSKCYNTADSCRKVHSTPSYLLTSSYTSEGVDYDCSLVSTKLKINDTNCVNNKHTTKSCLKTSVTTTIPTLEIKTARKSSSNTIGLHSYPTSSPNKSISSAPIIGYISSFKTIKTASPSYQTSDLTTITTITSLNNPGSTAVENTHESNDKSRKTSSNDISSKHSVIKETKDAVESSNKSHQTNTLKCSSIIIASSSHNSYESLGGTTLTLTLSKVYSPQNNDTLPFLEISEVNPSRTVLPESSKMMQYLTSTEERNKTARNTIATNIVSISTFHFEGEGNAIRMGYTQLLLMLIGIIVMNIGT
glycan array binding signal (z-score) [1]: -0.293
glycan array binding signal (z-score) [2]: -0.254
glycan array binding signal (z-score) [3]: -0.306
glycan array binding signal (z-score) [4]: -0.325
glycan array binding signal (z-score) [5]: -0.293
glycan array binding signal (z-score) [6]: -0.286
glycan array binding signal (z-score) [7]: -0.291
glycan array binding signal (z-score) [8]: -0.283
glycan array binding signal (z-score) [9]: -0.338
glycan array binding signal (z-score) [10]: -0.317
glycan array binding signal (z-score) [11]: -0.217
glycan array binding signal (z-score) [12]: -0.285
glycan array binding signal (z-score) [13]: -0.27
glycan array binding signal (z-score) [14]: -0.287
glycan array binding signal (z-score) [15]: -0.284
glycan array binding signal (z-score) [16]: -0.319
glycan array binding signal (z-score) [17]: -0.374
glycan array binding signal (z-score) [18]: -0.295
glycan array binding signal (z-score) [19]: -0.291
glycan array binding signal (z-score) [20]: -0.338
glycan array binding signal (z-score) [21]: -0.276
glycan array binding signal (z-score) [22]: -0.296
glycan array binding signal (z-score) [23]: -0.31
glycan array binding signal (z-score) [24]: -0.281
glycan array binding signal (z-score) [25]: -0.348
glycan array binding signal (z-score) [26]: -0.308
glycan array binding signal (z-score) [27]: -0.286
glycan array binding signal (z-score) [28]: -0.286
